# CYP2C9 inhib – human CYP2C9 inhibition; P11712; CYP2C9 Supersomes, luciferin-H conversion, luminescence; inhibition, % at 5 µM; 96,000 tested, 20% active; AID 777;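 active means blocking of liver enzyme CYP2C9 beyond about 50% at 5 µM, limit read from the data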
# CYP2C19 activ – increases human CYP2C19 enzyme activity; P33261; recombinant CYP2C19, luciferin-H EGE luminescence; active compounds read high; 0 = fully inhibited enzyme, 1 = untreated enzyme; activation factor at 5 µM; 96,000 tested, under 10 active; AID 1025;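 active means activation factor of at least 2 at 5 µM in the primary screen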;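 further: 0 = wells with 2.5 mM tranylcypromine and 1 = vehicle-only wells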
# Target sequence (P33261 whole entry, looked up): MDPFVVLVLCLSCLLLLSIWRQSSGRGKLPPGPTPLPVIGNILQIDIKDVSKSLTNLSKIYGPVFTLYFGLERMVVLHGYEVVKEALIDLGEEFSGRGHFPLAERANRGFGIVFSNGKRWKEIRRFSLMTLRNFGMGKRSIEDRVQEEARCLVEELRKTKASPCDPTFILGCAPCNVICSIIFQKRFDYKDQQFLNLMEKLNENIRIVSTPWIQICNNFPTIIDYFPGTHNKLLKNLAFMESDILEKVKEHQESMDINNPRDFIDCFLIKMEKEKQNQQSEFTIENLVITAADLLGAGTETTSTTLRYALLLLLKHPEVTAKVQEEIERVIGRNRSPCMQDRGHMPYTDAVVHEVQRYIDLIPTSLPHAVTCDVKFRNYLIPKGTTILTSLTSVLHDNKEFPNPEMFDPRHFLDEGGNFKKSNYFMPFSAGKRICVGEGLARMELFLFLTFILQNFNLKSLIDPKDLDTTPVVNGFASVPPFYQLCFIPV
# CYP2C19 inhib – blocks human cytochrome P450 2C19; P33261; CYP2C19 Supersomes, luciferin-H EGE luminescence, 30 min; inhibition, % at 5 µM; 96,000 tested, 21% active; AID 778;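 active means CYP2C19 inhibition above a set limit at 5 µM in the primary screen, cut at about 50% in these data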;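 further: plate controls were negative control wells for no effect and 2.5 mM tranylcypromine positive control for full effect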
# sEH inh – inhibitors of human soluble epoxide hydrolase; P34913; recombinant human sEH enzymatic activity assay; inhibition, % at 2 µM; 91,000 tested, 0.34% active; in the data active means inhibition above about 80%
# CYP2C9 activ – CYP2C9 (human) activation; P11712; recombinant CYP2C9, luciferin-H conversion, luminescence; active compounds read high; factor 1 = untreated enzyme, 0 = blocked; activation factor at 5 µM; 96,000 tested, 1.4% active;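 active means activation factor of 2 or more for CYP2C9 at a 5 µM dose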;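 further: 0 = sulfaphenazole-blocked wells and 1 = vehicle-only wells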
# sEH act – soluble epoxide hydrolase (human) activation; purified human sEH enzymatic activity, activator screen; activation, % at 2 µM; 91,000 tested, 0.04% active; AID 717; in the data active means activation above about 37%
# An asterisk follows results filed as active; / = not tested or not shown. Only some compounds are listed: those with a hit (about 27% of all), similar ones and a draw of the others.
SMILES,CYP2C9 inhib,CYP2C19 activ,CYP2C19 inhib,sEH inh,CYP2C9 activ,sEH act
O=C(O)C1(NS(=O)(=O)c2ccc(Cl)cc2)CCCCC1,-5,1.1,-7,-14,1.1,12
CN1C(=O)CSc2ccc(NC(=O)NCc3cccnc3)cc21,72*,0.4,56*,12,0.3,-10
CC1(C)CC2CC(C)(CN2C(=O)c2cccs2)C1 (centres undefined),38,0.3,74*,6,0.6,-1
Cc1ccc(S(=O)(=O)Cc2ccc(C(=O)NCc3cccs3)o2)cc1,72*,0.7,29,-9,0.3,9
Cc1cc(C)c(S(=O)(=O)N2CCN(c3nc4c(c(=O)n(C)c(=O)n4C)n3C)CC2)c(C)c1,22,0.9,9,/,0.8,/
CC(C)C(=O)OCCN=C1NS(=O)(=O)c2ccccc21,6,0.9,13,1,0.9,-1
CC(Nc1ccc(Br)cn1)c1cc(Cl)ccc1O (centres undefined),86*,0.2,82*,0,0.1,3
Cc1nn(C)c(C)c1NC(=O)CSc1nc(Cc2ccccc2)nc2c1cnn2-c1ccccc1,/,/,/,9,/,-7
CCOC(=O)COc1ccc(S(=O)(=O)Nc2ccc(C)cc2)cc1,59*,0.8,20,-9,0.4,11
Cc1sc(NC(=O)CN(Cc2ccc(F)cc2)C(=O)C(C)C)c(C(N)=O)c1C,26,0.5,51*,9,0.7,-8
CCn1c(C)c(C)c2cc(C(=O)Nc3cccc(Cl)c3)ccc21,-140,0.9,14,2,2.4*,-2
CC1CCN(CCc2nc3cc(NC(=O)NC4CCCCC4)ccc3n2C)CC1,5,0.9,10,57,0.9,-56
Nc1cc(=O)[nH]c(SCC(=O)Nc2ccc(F)c(Cl)c2)n1,33,0.8,20,8,0.7,-10
COc1cccc(OC)c1C(=O)N1CCN(c2ccccn2)CC1,7,0.8,25,-16,0.9,19
CCc1ccc(N(C(=O)c2csnn2)C(C(=O)NCc2ccccc2)c2ccco2)cc1 (centres undefined),43,0.5,47,-5,0.6,5
COc1ccccc1NC(=O)N1CCn2c(nc3ccccc32)C1,10,0.8,22,-8,0.9,9
COc1ccc2oc(C(=O)OCC(=O)NC(=O)NC(C)C)c(C)c2c1,9,0.9,14,-12,0.9,11
C=CCn1c(=O)/c(=C/c2cc(OC)c(OC)c(OC)c2)s/c1=C(/C#N)c1nc2ccccc2n1C,3,0.9,10,/,1,/
Cc1c(C(=O)NCCC2=CCCCC2)oc2ccc(S(=O)(=O)N3CCC4(CC3)OCCO4)cc12,38,0.8,18,-8,0.6,8
CCOC(=O)Cn1c(=O)oc2cc(S(=O)(=O)NCCCc3ccccc3)ccc21,68*,0.7,34,-2,0.3,1
CCCOc1ccc(-c2nc(C#N)c(N3CCN(CC)CC3)o2)cc1,26,0.6,38,-21,0.7,22
O=c1c2nnn(Cc3ccccc3)c2ncn1-c1ccccc1,-38,1,-1,-2,1.4,-1
CC(C)CNC(=O)c1cccc(NC(=O)c2ccc(NC(=O)c3ccco3)cc2)c1,21,0.9,10,3,0.8,-2
COc1cccc(N(C(=O)Cn2nnc(-c3ccc(C)o3)n2)C(C(=O)NC(C)(C)C)c2cccs2)c1 (centres undefined),/,/,/,-5,/,5
CCOC(=O)N1CCN(C2CC(=O)N(c3ccc(Oc4ccccc4)cc3)C2=O)CC1 (centres undefined),9,1.1,-12,28,0.9,-27
SMILES,CYP2C9 inhib,CYP2C19 activ,CYP2C19 inhib,sEH inh,CYP2C9 activ,sEH act
COc1ccccc1-c1cc(C(=O)NCc2cccs2)no1,-126,1,5,15,2.3*,-14
c1ccc(N2CCN(Cc3nnnn3C3CCCCC3)CC2)cc1,87*,0.4,64*,-14,0.1,10
Clc1cccc(CSc2nnc([C@@H]3CCCN3)o2)c1,-73,0.1,94*,/,1.7,/
CCOC(=O)CON1C(=O)c2ccccc2C1=O,19,0.9,6,10,0.8,-12
COc1ccc(N2CCN(C(=O)c3ccncc3)CC2)cc1,39,0.2,79*,9,0.6,-6
CCOc1ccc2nc(NCCNC(=O)C(C)C)c(C)cc2c1,94*,0.2,77*,/,0.1,/
CCCCn1c(Cc2ccccc2)nnc1SCC(=O)Nc1cc(C)on1,/,/,/,13,/,-8
